In experiment [1] the target is Mitogen-activated protein kinase kinase kinase kinase 4 (Homo sapiens) (UniProt O95819). The conditions noted are these: at 1 µM.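 Note: reported figure is an averaged inhibition value.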
Experiment [2] has as its target Dual specificity mitogen-activated protein kinase kinase 1 (Homo sapiens) (UniProt Q02750). The conditions noted are these: at 0.1 µM.
Experiment [3] has the same target. The note with it: at 1 µM.
The target of experiment [4] is Misshapen-like kinase 1 (Homo sapiens) (UniProt Q8N4C8). The note with it: at 0.1 µM.
Misshapen-like kinase 1 (Homo sapiens), sequence (Q8N4C8 whole entry, looked up): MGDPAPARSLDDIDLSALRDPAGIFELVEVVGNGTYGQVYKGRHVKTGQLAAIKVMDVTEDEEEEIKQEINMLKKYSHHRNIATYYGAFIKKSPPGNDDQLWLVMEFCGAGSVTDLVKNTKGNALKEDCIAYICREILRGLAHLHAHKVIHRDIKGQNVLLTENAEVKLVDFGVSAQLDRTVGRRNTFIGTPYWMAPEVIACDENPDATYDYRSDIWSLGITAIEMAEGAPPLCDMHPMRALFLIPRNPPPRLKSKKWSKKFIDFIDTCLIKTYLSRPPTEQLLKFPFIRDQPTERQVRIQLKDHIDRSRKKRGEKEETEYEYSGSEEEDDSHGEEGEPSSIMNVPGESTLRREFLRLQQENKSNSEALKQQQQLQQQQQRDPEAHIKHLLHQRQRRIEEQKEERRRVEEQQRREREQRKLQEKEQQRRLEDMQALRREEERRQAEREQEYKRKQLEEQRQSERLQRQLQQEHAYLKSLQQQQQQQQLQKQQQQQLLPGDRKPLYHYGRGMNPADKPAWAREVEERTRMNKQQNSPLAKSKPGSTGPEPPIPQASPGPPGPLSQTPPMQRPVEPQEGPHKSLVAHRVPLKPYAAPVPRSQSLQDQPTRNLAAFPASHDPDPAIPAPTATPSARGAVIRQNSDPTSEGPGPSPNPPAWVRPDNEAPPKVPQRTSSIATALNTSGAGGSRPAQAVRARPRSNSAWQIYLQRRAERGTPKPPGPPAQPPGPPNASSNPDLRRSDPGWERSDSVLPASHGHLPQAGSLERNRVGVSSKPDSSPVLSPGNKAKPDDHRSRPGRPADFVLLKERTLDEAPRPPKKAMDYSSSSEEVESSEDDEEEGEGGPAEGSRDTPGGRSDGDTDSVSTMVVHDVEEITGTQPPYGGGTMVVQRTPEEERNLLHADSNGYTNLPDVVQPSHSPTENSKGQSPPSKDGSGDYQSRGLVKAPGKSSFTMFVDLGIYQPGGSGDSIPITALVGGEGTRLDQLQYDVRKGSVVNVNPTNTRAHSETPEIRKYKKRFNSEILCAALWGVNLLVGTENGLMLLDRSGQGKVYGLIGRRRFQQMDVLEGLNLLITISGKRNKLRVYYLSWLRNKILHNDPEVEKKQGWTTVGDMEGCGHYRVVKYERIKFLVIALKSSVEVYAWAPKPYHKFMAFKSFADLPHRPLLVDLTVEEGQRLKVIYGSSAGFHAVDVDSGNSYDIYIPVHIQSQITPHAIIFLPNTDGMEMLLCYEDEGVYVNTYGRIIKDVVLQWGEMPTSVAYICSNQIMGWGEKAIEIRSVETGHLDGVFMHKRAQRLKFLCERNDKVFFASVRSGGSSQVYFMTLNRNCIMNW
Experiment [5] has the same target. The conditions noted are these: at 1 µM.
The target of experiment [6] is T1, Serine/threonine-protein kinase 4 (Homo sapiens) (UniProt Q13043).
T1 sequence (whole entry): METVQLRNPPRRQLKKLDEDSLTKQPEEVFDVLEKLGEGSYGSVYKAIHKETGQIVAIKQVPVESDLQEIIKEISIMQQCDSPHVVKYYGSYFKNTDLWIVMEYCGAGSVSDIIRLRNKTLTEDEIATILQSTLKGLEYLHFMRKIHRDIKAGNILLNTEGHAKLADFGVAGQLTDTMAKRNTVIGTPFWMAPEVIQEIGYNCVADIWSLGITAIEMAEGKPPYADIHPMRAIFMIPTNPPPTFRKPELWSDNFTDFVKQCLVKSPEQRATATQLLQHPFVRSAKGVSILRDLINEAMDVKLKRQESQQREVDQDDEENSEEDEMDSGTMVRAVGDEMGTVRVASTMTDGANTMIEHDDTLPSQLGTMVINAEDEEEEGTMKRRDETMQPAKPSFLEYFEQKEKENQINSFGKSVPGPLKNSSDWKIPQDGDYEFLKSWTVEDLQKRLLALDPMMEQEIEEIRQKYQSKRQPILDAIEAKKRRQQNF
The conditions noted are these: at 0.1 µM.

Experiment [7] concerns the target T1, Serine/threonine-protein kinase 4 (Homo sapiens). The note with it: at 1 µM.
Experiment [8] addresses T2, Serine/threonine-protein kinase 3 (Homo sapiens) (UniProt Q13188).
T2 sequence (whole entry): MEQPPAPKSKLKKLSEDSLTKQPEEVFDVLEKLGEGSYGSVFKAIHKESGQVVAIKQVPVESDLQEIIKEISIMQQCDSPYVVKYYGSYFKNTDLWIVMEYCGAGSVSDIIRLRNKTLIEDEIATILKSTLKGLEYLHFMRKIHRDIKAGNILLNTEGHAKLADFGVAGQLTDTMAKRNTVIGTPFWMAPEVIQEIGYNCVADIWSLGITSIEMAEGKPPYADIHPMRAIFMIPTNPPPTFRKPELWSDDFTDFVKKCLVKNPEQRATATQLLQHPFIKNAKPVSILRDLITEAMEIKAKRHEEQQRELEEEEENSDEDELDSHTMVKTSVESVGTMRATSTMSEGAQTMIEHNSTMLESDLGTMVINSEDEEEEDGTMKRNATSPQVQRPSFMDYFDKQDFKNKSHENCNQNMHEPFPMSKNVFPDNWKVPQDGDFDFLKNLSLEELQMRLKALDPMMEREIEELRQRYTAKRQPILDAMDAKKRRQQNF
The conditions noted are these: at 0.1 µM.

Experiment [9] has as its target T2, Serine/threonine-protein kinase 3 (Homo sapiens). The conditions noted are these: at 1 µM.
Experiment [10] addresses Serine/threonine-protein kinase 26 (Homo sapiens) (UniProt Q9P289). The conditions noted are these: at 0.1 µM.
The target is the same in experiment [11]. The note with it: at 1 µM.
For experiment [12], the target named is Serine/threonine-protein kinase PAK 1 (Homo sapiens) (UniProt Q13153). The conditions noted are these: at 0.1 µM.
Serine/threonine-protein kinase PAK 1 (Homo sapiens), sequence (Q13153 whole entry): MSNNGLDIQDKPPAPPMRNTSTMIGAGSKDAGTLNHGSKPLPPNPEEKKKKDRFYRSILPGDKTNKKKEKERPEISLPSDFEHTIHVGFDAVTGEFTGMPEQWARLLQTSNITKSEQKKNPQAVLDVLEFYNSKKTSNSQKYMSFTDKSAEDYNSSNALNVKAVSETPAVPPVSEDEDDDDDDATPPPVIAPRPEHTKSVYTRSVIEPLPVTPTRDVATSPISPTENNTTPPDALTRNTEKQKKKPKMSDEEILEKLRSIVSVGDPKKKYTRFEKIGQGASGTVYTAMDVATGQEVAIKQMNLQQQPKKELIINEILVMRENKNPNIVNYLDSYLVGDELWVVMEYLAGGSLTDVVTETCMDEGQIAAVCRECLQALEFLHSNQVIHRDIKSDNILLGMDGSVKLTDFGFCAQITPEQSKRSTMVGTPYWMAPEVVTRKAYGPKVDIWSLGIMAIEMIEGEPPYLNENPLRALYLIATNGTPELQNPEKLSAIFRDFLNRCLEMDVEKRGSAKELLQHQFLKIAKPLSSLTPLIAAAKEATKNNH
The target is the same in experiment [13]. The note with it: at 1 µM.
Experiment [14] deals with Serine/threonine-protein kinase PAK 2 (Homo sapiens) (UniProt Q13177). The note with it: at 0.1 µM.
Serine/threonine-protein kinase PAK 2 (Homo sapiens), sequence (Q13177 whole entry): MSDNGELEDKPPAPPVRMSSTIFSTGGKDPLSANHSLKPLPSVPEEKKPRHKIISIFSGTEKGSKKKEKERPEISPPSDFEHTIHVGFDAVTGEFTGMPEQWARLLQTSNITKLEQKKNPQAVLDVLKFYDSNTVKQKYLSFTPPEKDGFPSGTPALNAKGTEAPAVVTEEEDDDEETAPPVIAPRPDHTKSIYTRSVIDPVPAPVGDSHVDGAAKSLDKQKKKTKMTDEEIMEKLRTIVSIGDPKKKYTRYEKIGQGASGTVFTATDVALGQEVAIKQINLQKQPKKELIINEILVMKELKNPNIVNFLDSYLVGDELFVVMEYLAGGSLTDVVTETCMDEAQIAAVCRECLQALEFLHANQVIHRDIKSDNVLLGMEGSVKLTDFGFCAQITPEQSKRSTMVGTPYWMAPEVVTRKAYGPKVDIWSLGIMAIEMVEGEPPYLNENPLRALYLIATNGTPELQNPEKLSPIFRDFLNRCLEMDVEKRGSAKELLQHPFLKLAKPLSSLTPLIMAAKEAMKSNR
Experiment [15] shares this target. The conditions noted are these: at 1 µM.
The target in experiment [16] is Serine/threonine-protein kinase PAK 3 (Homo sapiens) (UniProt O75914). The note with it: at 0.1 µM.
The target is the same in experiment [17]. The conditions noted are these: at 1 µM.
The target in experiment [18] is Serine/threonine-protein kinase PAK 5 (Homo sapiens) (UniProt Q9P286). The note with it: at 0.1 µM.
Serine/threonine-protein kinase PAK 5 (Homo sapiens), sequence (Q9P286 whole entry, looked up): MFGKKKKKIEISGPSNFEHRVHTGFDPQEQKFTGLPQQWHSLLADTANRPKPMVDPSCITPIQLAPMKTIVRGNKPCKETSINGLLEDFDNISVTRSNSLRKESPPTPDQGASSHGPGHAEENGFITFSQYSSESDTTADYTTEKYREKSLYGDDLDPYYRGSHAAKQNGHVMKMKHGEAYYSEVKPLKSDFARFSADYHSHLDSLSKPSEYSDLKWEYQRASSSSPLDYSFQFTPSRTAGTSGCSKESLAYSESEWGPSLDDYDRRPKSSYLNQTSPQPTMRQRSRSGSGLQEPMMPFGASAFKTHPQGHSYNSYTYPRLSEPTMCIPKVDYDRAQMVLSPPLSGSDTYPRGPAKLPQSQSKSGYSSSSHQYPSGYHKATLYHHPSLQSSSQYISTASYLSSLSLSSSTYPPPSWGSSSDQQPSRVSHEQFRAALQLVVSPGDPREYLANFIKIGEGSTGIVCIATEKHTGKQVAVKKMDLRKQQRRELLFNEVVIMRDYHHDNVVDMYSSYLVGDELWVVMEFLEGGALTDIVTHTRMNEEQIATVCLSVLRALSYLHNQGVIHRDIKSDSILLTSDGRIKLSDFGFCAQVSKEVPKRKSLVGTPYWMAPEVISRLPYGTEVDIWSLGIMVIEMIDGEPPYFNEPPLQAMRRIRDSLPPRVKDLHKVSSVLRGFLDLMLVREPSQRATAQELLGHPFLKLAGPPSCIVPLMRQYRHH
For experiment [19] the target is unchanged. The conditions noted are these: at 1 µM.
For experiment [20], the target named is Serine/threonine-protein kinase PAK 6 (Homo sapiens) (UniProt Q9NQU5). The note with it: at 0.1 µM.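 Note: mean PAK6 inhibition reported from the GSK PKIS screen.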
Serine/threonine-protein kinase PAK 6 (Homo sapiens), sequence (Q9NQU5 whole entry, looked up): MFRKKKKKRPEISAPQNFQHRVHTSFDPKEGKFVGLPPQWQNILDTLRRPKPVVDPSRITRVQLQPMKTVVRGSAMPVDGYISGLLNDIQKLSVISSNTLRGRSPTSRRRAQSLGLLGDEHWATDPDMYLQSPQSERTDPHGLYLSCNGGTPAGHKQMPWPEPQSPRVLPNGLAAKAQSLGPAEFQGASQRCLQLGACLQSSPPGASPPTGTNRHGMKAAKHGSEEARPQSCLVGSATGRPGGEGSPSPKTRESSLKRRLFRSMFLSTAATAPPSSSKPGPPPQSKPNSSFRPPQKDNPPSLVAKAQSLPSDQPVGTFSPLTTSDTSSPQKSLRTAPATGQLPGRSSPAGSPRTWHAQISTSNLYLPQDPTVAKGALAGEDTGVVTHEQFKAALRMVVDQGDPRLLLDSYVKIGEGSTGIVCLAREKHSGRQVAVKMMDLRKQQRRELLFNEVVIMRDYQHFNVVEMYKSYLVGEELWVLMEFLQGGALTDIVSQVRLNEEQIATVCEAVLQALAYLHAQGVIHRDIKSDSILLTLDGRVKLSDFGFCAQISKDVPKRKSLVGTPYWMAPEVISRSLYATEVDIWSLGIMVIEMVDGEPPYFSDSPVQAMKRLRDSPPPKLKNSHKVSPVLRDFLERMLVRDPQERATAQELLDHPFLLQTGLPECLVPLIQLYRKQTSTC

Each structure is given as a SMILES string.

Dual specificity mitogen-activated protein kinase kinase 1 (Homo sapiens), sequence (Q02750 whole entry): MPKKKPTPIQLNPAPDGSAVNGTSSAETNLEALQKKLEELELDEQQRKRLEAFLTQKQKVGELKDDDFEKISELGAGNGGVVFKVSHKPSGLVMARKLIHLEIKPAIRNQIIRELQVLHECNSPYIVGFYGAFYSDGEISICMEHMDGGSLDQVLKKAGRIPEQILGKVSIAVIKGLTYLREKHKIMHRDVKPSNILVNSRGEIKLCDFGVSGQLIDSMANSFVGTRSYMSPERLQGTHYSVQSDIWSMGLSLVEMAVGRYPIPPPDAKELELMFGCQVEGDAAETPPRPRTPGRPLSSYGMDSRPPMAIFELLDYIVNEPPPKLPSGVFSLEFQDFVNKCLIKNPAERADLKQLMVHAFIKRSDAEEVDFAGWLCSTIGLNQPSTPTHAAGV
Serine/threonine-protein kinase 26 (Homo sapiens), sequence (Q9P289 2-416 limits assumed): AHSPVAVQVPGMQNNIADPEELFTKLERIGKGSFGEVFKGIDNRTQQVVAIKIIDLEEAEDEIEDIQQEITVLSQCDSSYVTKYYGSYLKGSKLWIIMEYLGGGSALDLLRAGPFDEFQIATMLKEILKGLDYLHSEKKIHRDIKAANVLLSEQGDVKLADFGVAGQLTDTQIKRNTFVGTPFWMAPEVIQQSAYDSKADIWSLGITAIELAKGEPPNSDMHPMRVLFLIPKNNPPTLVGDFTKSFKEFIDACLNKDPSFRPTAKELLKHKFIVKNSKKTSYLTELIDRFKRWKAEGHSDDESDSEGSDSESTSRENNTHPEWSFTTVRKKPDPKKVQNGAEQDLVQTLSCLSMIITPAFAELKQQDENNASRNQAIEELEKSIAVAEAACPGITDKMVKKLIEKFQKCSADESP

As usually defined, the inhibition is the drop in the measured response relative to a control, in per cent. As to `COc1ccc(-c2cc(-c3c[nH]nc3-c3ccccn3)ccn2)cc1`, the inhibition in experiment [1] turned out to be 80.3%; in experiment [2], 6.36%; in experiment [3], 4.25%; in [4], 24.6%; in experiment [5], 72.7%; in experiment [6], 7.65%. In addition, the inhibition was 10.6% in [7]; 9.35% in [8]; 10.1% in experiment [9]; -2.95% in experiment [10]; -0.46% in experiment [11]; 0.78% in experiment [12]. Also, the inhibition was 3.96% in experiment [13]; 2.66% in [14]; 1.63% in experiment [15]; 5.46% in experiment [16]; 5.49% in [17]; 3.54% in [18]. In addition, the inhibition worked out at 1.94% in experiment [19] and 6.89% in experiment [20].

With `CCN(CC)S(=O)(=O)c1ccc(OC)c(Nc2ncc(-c3ccccc3)o2)c1`, the inhibition in experiment [1] was 7.43%; in [2], -0.08%; in experiment [3], 0.32%; in [4] it was 4.58%; in experiment [5] it was 7.11%; in experiment [6], 6.37%. Also, the inhibition in [7] was 11%; in [8], 7%; in experiment [9], 9.26%; in [10] it was 0.95%; in [11], 2.13%; in [12], -1.78%. The inhibition in [13] was 3.9%; in experiment [14] it was -0.97%; in experiment [15], 0.12%; in [16] it was 0.22%; in experiment [17], 1.76%; in [18], 8.61%. The inhibition is -0.8% in experiment [19] and 5.19% in [20].

Turning to `N#Cc1c(NC(=O)c2ccc(F)cc2)sc2c1CCCC2`, the inhibition in experiment [1] is 5.3%; in [2], 1.23%; in experiment [3] it was 1.68%; in experiment [4], 2.23%; in experiment [5] it was 4.89%; in experiment [6], -0.35%. The inhibition in experiment [7] was 2.59%; in experiment [8], 0.16%; in [9] it was 3.36%; in [10], -0.1%; in [11] it was 2.43%; in [12] it was -0.82%. For the same molecule, the inhibition in experiment [13] was 3.8%; in experiment [14], 0.64%; in experiment [15] it was 0.15%; in experiment [16] it was 1.5%; in [17], 1.26%; in experiment [18] it was -0.93%. Further, the inhibition in experiment [19] is -0.51%; in [20], -7.52%.

Turning to `CNC(=O)c1cccc(C#Cc2cncnc2Nc2ccc(OCc3cccc(F)c3)c(Cl)c2)c1`, the inhibition in experiment [1] was 5.4%; in [2], 0.1%; in experiment [3], 1.05%; in experiment [4], -0.5%; in [5], 5.14%; in experiment [6], 4.83%. Further, the inhibition in experiment [7] stood at 8.84%; in experiment [8], 5.85%; in experiment [9], 7.85%; in experiment [10], 0.31%; in experiment [11], 4.41%; in experiment [12] it was 2.05%. Also, the inhibition in [13] is 1.45%; in [14] it was 0.68%; in experiment [15], 1.72%; in experiment [16], -0.16%; in experiment [17], 0.51%; in experiment [18], 7.61%. For the same molecule, the inhibition in [19] is -2.53%; in experiment [20], 9.54%.

As to `O=S(=O)(CCNCc1ccc(-c2ccc3ncnc(Nc4ccc(OCc5cccc(F)c5)c(Cl)c4)c3c2)o1)c1ccccc1`, the inhibition in experiment [1] worked out at 10.8%; in [2], 6.48%; in [3], 5.62%; in experiment [4], 5.49%; in experiment [5], 5.63%; in [6] it was 4.83%. For the same molecule, the inhibition was 7.44% in experiment [7]; 8.36% in experiment [8]; 9.44% in experiment [9]; -1.43% in experiment [10]; -0.49% in experiment [11]; 10% in [12]. Also, the inhibition is 7.19% in experiment [13]; 2.7% in experiment [14]; 3.71% in experiment [15]; 6.62% in experiment [16]; 5.75% in [17]; 4.32% in experiment [18]. Also, the inhibition in experiment [19] was 5.17%; in [20] it was 0.2%.

Consider `Cc1ccc2c(-c3ccnc(Nc4ccccc4)n3)c(-c3ccc(F)cc3)nn2n1`, for which the inhibition in experiment [1] was 62.1%; in [2] it was 4.55%; in experiment [3] it was 10.8%; in [4], 9.04%; in experiment [5], 50.7%; in [6], 6.19%. In addition, the inhibition in [7] was 5.86%; in [8], 8.21%; in experiment [9], 5.67%; in experiment [10] it was -1.05%; in experiment [11], 0%; in experiment [12] it was 3.46%. The inhibition in experiment [13] is 6.67%; in experiment [14], 2.41%; in experiment [15], 1.9%; in [16], 3.55%; in experiment [17], 4.22%; in [18], 8.15%. Besides, the values for the inhibition in experiment [19] and in experiment [20] were 2.93% and 1.48%, respectively.

The values are drawn from ChEMBL document CHEMBL1961873, “Compounds: GSK PKIS; Assays: Nanosyn kinase panel” (2012).
